Source: the supplement of paper PMC8728848
Many of the other results were omitted from the sample, so the strongest signals are more common in it than they were.

How the values were obtained:
Experiment in all cases: glycan array binding signal (z-score within array); higher = stronger binding
[1] = test system: Kdn(a2-3)Gal(b1-4)GlcNAc; conditions: glycan notation: IUPAC condensed, linker removed
How it was run: (§1)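 From the Consortium for Functional Glycomics database, 3228 arrays were curated, keeping only those whose protein sequence was available. Binding is given as a within-array Z-score averaged across arrays sharing a protein sequence and across linkers. Negative Z-scores can be read as non-binding.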

[2] = test system: Man(a1-2)Man(a1-6)[Man(a1-3)]Man(a1-6)[Man(a1-2)Man(a1-2)Man(a1-3)]Man; conditions: glycan notation: IUPAC condensed, linker removed
How it was run: as §1

[3] = test system: Kdn(a2-3)Gal(b1-4)[Fuc(a1-3)]GlcNAc; conditions: glycan notation: IUPAC condensed, linker removed
How it was run: as §1

[4] = test system: Kdn(a2-6)Gal(b1-4)GlcNAc; conditions: glycan notation: IUPAC condensed, linker removed
How it was run: as §1

[5] = test system: Man(a1-2)Man(a1-2)Man(a1-3)[Man(a1-2)Man(a1-3)[Man(a1-2)Man(a1-6)]Man(a1-6)]Man(b1-4)GlcNAc(b1-4)GlcNAc; conditions: glycan notation: IUPAC condensed, linker removed
How it was run: as §1

[6] = test system: Man(a1-2)Man(a1-2)Man(a1-3)[Man(a1-2)Man(a1-6)[Man(a1-3)]Man(a1-6)]Man(b1-4)GlcNAc(b1-4)GlcNAc; conditions: glycan notation: IUPAC condensed, linker removed; mutation: D138V, E140I
How it was run: as §1

[7] = test system: Man(a1-3)[Man(a1-6)]Man; conditions: glycan notation: IUPAC condensed, linker removed
How it was run: as §1

[8] = test system: Man(a1-2)Man(a1-2)Man(a1-6)[Man(a1-3)]Man; conditions: glycan notation: IUPAC condensed, linker removed
How it was run: as §1

[9] = test system: Man(a1-2)Man(a1-3)[Man(a1-2)Man(a1-6)]Man(a1-6)[Man(a1-2)Man(a1-2)Man(a1-3)]Man(b1-4)GlcNAc(b1-4)GlcNAc; conditions: glycan notation: IUPAC condensed, linker removed
How it was run: as §1

[10] = test system: Man(a1-2)Man(a1-3)[Man(a1-2)Man(a1-6)]Man(a1-6)[Man(a1-2)Man(a1-2)Man(a1-3)]Man; conditions: glycan notation: IUPAC condensed, linker removed
How it was run: as §1

[11] = test system: Man(a1-2)Man(a1-3)[Man(a1-6)]Man(a1-6)[Man(a1-2)Man(a1-3)]Man(b1-4)GlcNAc(b1-4)GlcNAc; conditions: glycan notation: IUPAC condensed, linker removed
How it was run: as §1

[12] = test system: Man(a1-2)Man(a1-6)[Man(a1-3)]Man(a1-6)[Man(a1-2)Man(a1-2)Man(a1-3)]Man(b1-4)GlcNAc(b1-4)GlcNAc; conditions: glycan notation: IUPAC condensed, linker removed
How it was run: as §1

[13] = test system: Man(a1-3)[Man(a1-6)]Man(a1-6)[Man(a1-2)Man(a1-3)]Man(b1-4)GlcNAc(b1-4)GlcNAc; conditions: glycan notation: IUPAC condensed, linker removed
How it was run: as §1

[14] = test system: Man(a1-3)[Man(a1-6)]Man(a1-6)[Man(a1-3)]Man(b1-4)GlcNAc(b1-4)GlcNAc; conditions: glycan notation: IUPAC condensed, linker removed
How it was run: as §1

[15] = test system: Man(a1-2)Man(a1-3)Man; conditions: glycan notation: IUPAC condensed, linker removed
How it was run: as §1

[16] = test system: Man(a1-3)[Man(a1-6)]Man(a1-6)[Man(a1-3)]Man; conditions: glycan notation: IUPAC condensed, linker removed
How it was run: as §1

[17] = test system: Man(a1-3)[Man(a1-6)]Man(b1-4)GlcNAc(b1-4)[Fuc(a1-6)]GlcNAc; conditions: glycan notation: IUPAC condensed, linker removed
How it was run: as §1

[18] = test system: Man(a1-2)Man(a1-3)[Man(a1-2)Man(a1-6)]Man(a1-6)[Man(a1-3)[Man(a1-6)]Man(a1-6)]Man(b1-4)GlcNAc(b1-4)GlcNAc; conditions: glycan notation: IUPAC condensed, linker removed
How it was run: as §1

Chain of Avaren (Actinomycete K97) (chain, as listed by the source): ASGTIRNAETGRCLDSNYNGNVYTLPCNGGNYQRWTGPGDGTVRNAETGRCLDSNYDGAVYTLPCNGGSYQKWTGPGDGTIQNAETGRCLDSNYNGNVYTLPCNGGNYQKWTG
Chain of CHT (Homo sapiens) (chain, as listed by the source): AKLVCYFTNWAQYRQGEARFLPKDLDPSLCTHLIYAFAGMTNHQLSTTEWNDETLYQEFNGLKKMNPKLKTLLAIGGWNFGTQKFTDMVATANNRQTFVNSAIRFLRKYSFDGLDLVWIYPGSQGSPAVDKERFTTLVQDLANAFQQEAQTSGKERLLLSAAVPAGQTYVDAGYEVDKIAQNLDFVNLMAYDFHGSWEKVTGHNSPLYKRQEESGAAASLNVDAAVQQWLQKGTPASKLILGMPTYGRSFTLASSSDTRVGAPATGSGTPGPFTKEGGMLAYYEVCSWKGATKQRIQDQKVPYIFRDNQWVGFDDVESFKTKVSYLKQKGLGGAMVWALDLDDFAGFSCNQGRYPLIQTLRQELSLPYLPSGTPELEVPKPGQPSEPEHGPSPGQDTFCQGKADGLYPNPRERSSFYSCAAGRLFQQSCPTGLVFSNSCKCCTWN
Chain of C3b (Homo sapiens), P01024 (P01024 23-667): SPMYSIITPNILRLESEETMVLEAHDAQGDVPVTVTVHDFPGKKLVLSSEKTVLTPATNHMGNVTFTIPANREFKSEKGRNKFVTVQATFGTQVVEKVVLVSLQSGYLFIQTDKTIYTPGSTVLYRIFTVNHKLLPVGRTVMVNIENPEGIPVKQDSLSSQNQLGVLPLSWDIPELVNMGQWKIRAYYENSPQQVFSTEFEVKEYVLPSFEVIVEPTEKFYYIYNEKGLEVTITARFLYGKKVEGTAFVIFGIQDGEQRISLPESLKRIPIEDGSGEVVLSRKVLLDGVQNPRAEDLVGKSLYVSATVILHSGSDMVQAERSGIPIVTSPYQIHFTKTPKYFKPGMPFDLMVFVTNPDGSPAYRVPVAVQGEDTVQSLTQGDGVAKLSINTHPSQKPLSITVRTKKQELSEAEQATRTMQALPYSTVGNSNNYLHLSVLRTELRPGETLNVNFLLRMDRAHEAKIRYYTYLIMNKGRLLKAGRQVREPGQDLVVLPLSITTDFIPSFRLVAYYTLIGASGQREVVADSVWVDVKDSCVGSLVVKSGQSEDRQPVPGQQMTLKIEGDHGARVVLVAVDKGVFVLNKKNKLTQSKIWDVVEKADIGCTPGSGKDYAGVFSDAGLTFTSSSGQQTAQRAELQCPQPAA
Chain of CHI3L1 (Homo sapiens), P36222 (P36222 whole entry): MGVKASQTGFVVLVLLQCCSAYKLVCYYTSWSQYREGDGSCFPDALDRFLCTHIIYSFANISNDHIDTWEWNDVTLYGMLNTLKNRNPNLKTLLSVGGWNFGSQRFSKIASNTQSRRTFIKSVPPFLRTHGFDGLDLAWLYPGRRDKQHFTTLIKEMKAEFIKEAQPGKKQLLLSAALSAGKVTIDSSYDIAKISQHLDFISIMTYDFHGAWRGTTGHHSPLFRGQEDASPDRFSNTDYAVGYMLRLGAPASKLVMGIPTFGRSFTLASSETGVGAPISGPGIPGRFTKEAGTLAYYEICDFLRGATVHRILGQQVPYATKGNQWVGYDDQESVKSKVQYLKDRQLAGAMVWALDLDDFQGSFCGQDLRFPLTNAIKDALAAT
Chain of Aggrecan (Rattus norvegicus), NP_071526 (chain, as listed by the source): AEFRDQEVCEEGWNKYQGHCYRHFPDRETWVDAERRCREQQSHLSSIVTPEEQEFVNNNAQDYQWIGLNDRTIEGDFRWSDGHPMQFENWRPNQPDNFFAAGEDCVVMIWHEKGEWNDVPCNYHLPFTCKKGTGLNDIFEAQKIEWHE
Chain of PILRb (Mus musculus), Q2YSF2 (Q2YSF2 entry or part of it): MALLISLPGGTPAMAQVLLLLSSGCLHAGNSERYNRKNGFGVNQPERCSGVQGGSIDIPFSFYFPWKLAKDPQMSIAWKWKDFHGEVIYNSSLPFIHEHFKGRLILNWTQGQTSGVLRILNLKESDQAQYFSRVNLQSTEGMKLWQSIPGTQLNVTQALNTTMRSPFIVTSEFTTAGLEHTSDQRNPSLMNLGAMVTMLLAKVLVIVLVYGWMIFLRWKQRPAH
Chain of 6RG (Lolium perenne), B9U140 (B9U140 entry or part of it): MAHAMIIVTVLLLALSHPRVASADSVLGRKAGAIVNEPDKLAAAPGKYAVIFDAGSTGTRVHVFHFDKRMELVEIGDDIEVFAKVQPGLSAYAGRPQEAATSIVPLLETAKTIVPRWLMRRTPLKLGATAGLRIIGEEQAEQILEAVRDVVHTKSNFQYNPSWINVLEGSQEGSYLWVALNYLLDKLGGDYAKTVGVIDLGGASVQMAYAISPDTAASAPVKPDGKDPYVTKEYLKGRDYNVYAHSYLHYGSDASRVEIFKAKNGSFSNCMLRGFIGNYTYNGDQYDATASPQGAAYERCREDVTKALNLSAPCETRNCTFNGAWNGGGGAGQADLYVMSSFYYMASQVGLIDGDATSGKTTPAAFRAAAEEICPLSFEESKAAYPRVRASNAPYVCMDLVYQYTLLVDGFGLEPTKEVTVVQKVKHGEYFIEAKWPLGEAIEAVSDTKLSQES
Chain of Neurocan (Homo sapiens), O14594 (O14594 other isoform, or with tags, fused parts or gaps): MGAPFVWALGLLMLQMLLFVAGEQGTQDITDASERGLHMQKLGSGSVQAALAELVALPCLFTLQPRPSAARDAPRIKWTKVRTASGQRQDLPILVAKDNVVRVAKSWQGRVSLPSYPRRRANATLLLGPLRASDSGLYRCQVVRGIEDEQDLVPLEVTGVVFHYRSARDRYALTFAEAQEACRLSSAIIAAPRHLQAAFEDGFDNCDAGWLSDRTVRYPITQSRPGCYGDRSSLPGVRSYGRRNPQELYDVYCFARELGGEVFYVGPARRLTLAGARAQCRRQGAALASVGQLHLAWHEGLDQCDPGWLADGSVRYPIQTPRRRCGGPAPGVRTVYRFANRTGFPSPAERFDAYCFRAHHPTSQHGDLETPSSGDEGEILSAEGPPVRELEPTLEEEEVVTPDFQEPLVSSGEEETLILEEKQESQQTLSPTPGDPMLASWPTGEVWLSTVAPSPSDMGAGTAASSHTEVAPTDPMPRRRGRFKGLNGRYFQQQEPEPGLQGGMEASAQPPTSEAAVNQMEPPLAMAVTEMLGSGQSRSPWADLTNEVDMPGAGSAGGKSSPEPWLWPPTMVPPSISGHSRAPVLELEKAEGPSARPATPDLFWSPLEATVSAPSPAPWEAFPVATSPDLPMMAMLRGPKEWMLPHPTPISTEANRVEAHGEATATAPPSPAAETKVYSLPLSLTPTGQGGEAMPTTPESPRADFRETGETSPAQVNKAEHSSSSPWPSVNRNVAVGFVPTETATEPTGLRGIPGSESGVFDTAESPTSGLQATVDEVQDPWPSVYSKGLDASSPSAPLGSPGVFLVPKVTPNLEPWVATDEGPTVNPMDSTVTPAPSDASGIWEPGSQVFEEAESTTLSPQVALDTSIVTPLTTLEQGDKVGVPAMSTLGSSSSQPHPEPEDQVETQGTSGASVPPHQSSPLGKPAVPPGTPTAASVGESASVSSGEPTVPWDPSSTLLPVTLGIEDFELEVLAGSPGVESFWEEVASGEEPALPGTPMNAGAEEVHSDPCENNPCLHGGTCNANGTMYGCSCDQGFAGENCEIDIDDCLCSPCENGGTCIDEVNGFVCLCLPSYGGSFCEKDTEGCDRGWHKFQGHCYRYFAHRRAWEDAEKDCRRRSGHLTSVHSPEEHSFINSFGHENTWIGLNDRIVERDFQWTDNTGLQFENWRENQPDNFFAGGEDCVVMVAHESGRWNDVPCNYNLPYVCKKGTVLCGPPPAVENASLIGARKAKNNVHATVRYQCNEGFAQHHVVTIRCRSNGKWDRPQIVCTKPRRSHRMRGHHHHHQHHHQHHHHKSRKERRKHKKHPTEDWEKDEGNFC
Chain of SRLC (Mus musculus), Q8VIF6 (Q8VIF6 other isoform, or with tags, fused parts or gaps): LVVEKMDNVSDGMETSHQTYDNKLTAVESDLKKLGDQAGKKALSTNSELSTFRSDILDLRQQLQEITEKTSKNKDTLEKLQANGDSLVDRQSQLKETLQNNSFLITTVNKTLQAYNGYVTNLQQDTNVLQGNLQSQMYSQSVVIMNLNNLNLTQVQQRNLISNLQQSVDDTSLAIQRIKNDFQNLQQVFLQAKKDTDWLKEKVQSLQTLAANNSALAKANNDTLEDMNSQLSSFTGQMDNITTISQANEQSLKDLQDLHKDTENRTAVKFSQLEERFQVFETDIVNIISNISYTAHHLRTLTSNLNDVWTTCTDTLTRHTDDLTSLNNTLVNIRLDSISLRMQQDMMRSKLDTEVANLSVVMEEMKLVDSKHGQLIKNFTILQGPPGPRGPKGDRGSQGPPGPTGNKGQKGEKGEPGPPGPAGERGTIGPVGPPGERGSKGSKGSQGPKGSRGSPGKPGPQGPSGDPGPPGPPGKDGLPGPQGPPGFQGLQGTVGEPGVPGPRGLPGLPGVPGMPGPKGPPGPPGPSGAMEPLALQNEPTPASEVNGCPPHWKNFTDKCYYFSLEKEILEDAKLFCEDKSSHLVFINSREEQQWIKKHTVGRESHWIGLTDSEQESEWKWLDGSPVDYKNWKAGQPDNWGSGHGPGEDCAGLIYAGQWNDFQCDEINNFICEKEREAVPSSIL
Chain of PILRa (Mus musculus), Q2YSF3 (Q2YSF3 entry or part of it): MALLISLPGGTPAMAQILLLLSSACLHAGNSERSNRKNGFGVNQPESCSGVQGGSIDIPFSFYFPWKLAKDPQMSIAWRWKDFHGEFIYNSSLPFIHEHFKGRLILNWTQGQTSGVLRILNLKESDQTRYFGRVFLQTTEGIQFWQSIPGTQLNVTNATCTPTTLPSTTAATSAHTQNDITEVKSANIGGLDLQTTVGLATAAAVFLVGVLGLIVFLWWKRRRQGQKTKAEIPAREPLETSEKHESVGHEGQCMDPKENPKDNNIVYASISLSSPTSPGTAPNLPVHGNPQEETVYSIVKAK

C3b (Homo sapiens), P01024
glycan array binding signal (z-score) [1]: -0.561
glycan array binding signal (z-score) [2]: -0.764

CHI3L1 (Homo sapiens), P36222
glycan array binding signal (z-score) [1]: -0.144
glycan array binding signal (z-score) [3]: 0.381

PILRb (Mus musculus), Q2YSF2
glycan array binding signal (z-score) [3]: 0.391

PILRa (Mus musculus), Q2YSF3
glycan array binding signal (z-score) [4]: -0.059

SRLC (Mus musculus), Q8VIF6
glycan array binding signal (z-score) [5]: -0.241

CHT (Homo sapiens)
glycan array binding signal (z-score) [6]: -0.189
glycan array binding signal (z-score) ([7]; mutation: D138V, E140I): -0.149

Avaren (Actinomycete K97)
glycan array binding signal (z-score) [8]: 14.7
glycan array binding signal (z-score) [9]: 1.26
glycan array binding signal (z-score) [10]: 11.2
glycan array binding signal (z-score) [11]: 1.08
glycan array binding signal (z-score) [12]: 13.4
glycan array binding signal (z-score) [2]: 6.02
glycan array binding signal (z-score) [13]: -0.014
glycan array binding signal (z-score) [14]: -0.113
glycan array binding signal (z-score) [7]: -0.106

Siglec-8 (Homo sapiens), Q9NYZ4
glycan array binding signal (z-score) [15]: -0.003
glycan array binding signal (z-score) [16]: 0.131
glycan array binding signal (z-score) ([16]; mutation: R125K): -0.227
glycan array binding signal (z-score) [17]: -0.07

Aggrecan (Rattus norvegicus), NP_071526
glycan array binding signal (z-score) [9]: 0.607
glycan array binding signal (z-score) [13]: 1.14

HARE (Homo sapiens), Q8WWQ8
glycan array binding signal (z-score) [18]: 2.39

6RG (Lolium perenne), B9U140
glycan array binding signal (z-score) [14]: -0.359

Neurocan (Homo sapiens), O14594
glycan array binding signal (z-score) [16]: -0.722
